Test systems include DU-145 prostate; K-562 leukemia; MALME-3M melanoma; MDA-MB-231 breast; RXF 393 renal; SF-268 CNS; SF-295 CNS; SF-539 CNS; UACC-257 melanoma; M14 melanoma; HCT-15 colon; HT29 colon; SNB-75 CNS; SNB-19 CNS; U251 CNS; PC-3 prostate; SK-MEL-5 melanoma; UACC-62 melanoma; LOX IMVI melanoma; SK-MEL-28 melanoma.
Test in all cases: NCI-60 one-dose screen, 48 h (100 = growth as untreated, 0 = no growth, -100 = all killed)
Holding throughout (conditions): 10 µM unless noted

This is part of a sample that, as a whole, favours compounds with a hit. Of some 83,000 tested, about 20% had one in any assay.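 Activity criterion: percent growth below 10, measured after cells in 96-well plates were exposed to a single compound concentration for 48 hours.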 A number with no mark means an inactive call. Activity calls are given as the source filed them.

For the compound `CN(C)c1ccc(/C=C(\C#N)c2cc3ccccc3[nH]2)cc1`, the growth was 24.5% in the assay with DU-145 prostate; 14% in the assay with K-562 leukemia; 63.9% in the assay with MALME-3M melanoma; 31.9% in the assay with MDA-MB-231 breast; 28.9% with RXF 393 renal; 39.8% with SF-268 CNS. Moreover, the growth in the assay on SF-295 CNS is 8.98% (active); in the assay with SF-539 CNS, 6.06% (active); in the assay on UACC-257 melanoma, 57.1%; with M14 melanoma it was 9.05% (active); in the assay with HCT-15 colon, 23.6%; with HT29 colon, 5.51% (active). For the same compound, the growth in the assay with SNB-75 CNS was 10.9%; with SNB-19 CNS, 29.5%; in the assay on U251 CNS, 17.4%; with PC-3 prostate it was 28.3%; with SK-MEL-5 melanoma, 13%; with UACC-62 melanoma, 30.9%. Further, the growth was 27.6% in the assay on LOX IMVI melanoma and 54.7% in the assay on SK-MEL-28 melanoma.
On to `O=C1Nc2ccccc2/C1=C/c1cccn1C(=O)c1ccc(Cl)s1`, for which the growth in the assay with DU-145 prostate is 66.8%; in the assay with K-562 leukemia it was 36.8%; in the assay with MALME-3M melanoma, 104%; with MDA-MB-231 breast it was 50.9%; in the assay on RXF 393 renal it was 81.1%; in the assay with SF-268 CNS it was 39.4%. Further, the growth in the assay on SF-295 CNS is 88.8%; with SF-539 CNS, 62.4%; with UACC-257 melanoma it was 79.5%; with M14 melanoma it was 82.2%; in the assay on HCT-15 colon, 17.8%; with HT29 colon, 80.5%. Moreover, the growth with SNB-75 CNS is 63.6%; in the assay on SNB-19 CNS, 28.4%; in the assay with U251 CNS it was 22.3%; with PC-3 prostate, 33%; in the assay with SK-MEL-5 melanoma, 69.8%; with UACC-62 melanoma, 94.9%. The growth in the assay with LOX IMVI melanoma was 79.2%; in the assay on SK-MEL-28 melanoma, 113%.
`COc1ccc(/C=C(/c2ccccc2)[N+](=O)[O-])c(OC)c1`: the growth with DU-145 prostate is 38.6%; in the assay with K-562 leukemia, 6.07% (active); with MALME-3M melanoma it was -27% (active); in the assay with MDA-MB-231 breast, 12.1%; in the assay on RXF 393 renal it was -67.8% (active); in the assay with SF-268 CNS, 14.3%. In addition, the growth was 9.19% (active) in the assay with SF-295 CNS; -48.5% (active) with SF-539 CNS; 10.4% in the assay with UACC-257 melanoma; 5.14% (active) in the assay with M14 melanoma; -36.4% (active) in the assay with HCT-15 colon; -19.2% (active) in the assay with HT29 colon. The growth with SNB-75 CNS was 53.3%; with SNB-19 CNS, -9.71% (active); in the assay on U251 CNS, -59.8% (active); in the assay with PC-3 prostate, -20.6% (active); in the assay on SK-MEL-5 melanoma, -25% (active); in the assay with UACC-62 melanoma, -53.9% (active). Also, the figures for the growth in the assay on LOX IMVI melanoma and with SK-MEL-28 melanoma were -83.5% (active) and -25.3% (active), respectively.
For the compound `CC1=C2[C@@H](CC1)[C@]1(C)O[C@@](C3CCCCC3)(C[C@H]1OC(=O)CO)[C@H]2OC(=O)/C=C/c1ccccc1`, the growth is 89.3% with DU-145 prostate; 63.5% with K-562 leukemia; 79.5% with MALME-3M melanoma; 86.4% in the assay with MDA-MB-231 breast; 39.9% in the assay on RXF 393 renal; 31.9% in the assay with SF-268 CNS. Also, the growth is 86.5% with SF-295 CNS; 102% with SF-539 CNS; 84.5% in the assay on UACC-257 melanoma; 91.6% in the assay on M14 melanoma; 77.9% with HCT-15 colon; 62.7% with HT29 colon. The growth is 72.6% in the assay on SNB-75 CNS; 91.4% in the assay on SNB-19 CNS; 73.9% with U251 CNS; 53.2% in the assay on PC-3 prostate; 87.3% in the assay with SK-MEL-5 melanoma; 62.5% with UACC-62 melanoma. The growth in the assay with LOX IMVI melanoma is 82.6%; in the assay with SK-MEL-28 melanoma, 101%.
On to `COc1ccc(-c2cc(-c3ccccc3)nc(N3CCN(CCNc4ccnc5cc(Cl)ccc45)CC3)n2)cc1`, for which the growth was -33.4% (active) in the assay on DU-145 prostate; 0.988% (active) in the assay on K-562 leukemia; -87.7% (active) in the assay on MALME-3M melanoma; -82.4% (active) in the assay with MDA-MB-231 breast; -34.7% (active) in the assay on RXF 393 renal; -15.1% (active) in the assay with SF-268 CNS. Moreover, the growth is 82.7% in the assay with SF-295 CNS; -40% (active) in the assay with SF-539 CNS; -84.5% (active) in the assay with UACC-257 melanoma; -70.9% (active) with M14 melanoma; -82% (active) with HCT-15 colon; -67.6% (active) with HT29 colon. The growth in the assay with SNB-75 CNS was 83.6%; in the assay with SNB-19 CNS, 72.7%; with U251 CNS it was 0.46% (active); in the assay with PC-3 prostate, 32.4%; in the assay on SK-MEL-5 melanoma, -98.6% (active); in the assay on UACC-62 melanoma, 62.2%. Further, the growth in the assay on LOX IMVI melanoma was -95.1% (active); in the assay with SK-MEL-28 melanoma, -93.1% (active).
As to `C[C@H](C(=O)N(CCc1ccc(Cl)c(Cl)c1)Cc1cncs1)[C@@H]1CC[C@H](C[C@H](C)n2cc(CN3CCC(c4ccc(Cl)cc4)CC3)nn2)O1`, the growth in the assay on DU-145 prostate is 112%; in the assay on K-562 leukemia it was -75.9% (active); in the assay with MALME-3M melanoma, 101%; in the assay with MDA-MB-231 breast it was 93.5%; with RXF 393 renal it was 103%; in the assay with SF-268 CNS, 102%. The growth in the assay on SF-295 CNS is 99.2%; in the assay on SF-539 CNS, 101%; with UACC-257 melanoma, 102%; with M14 melanoma it was 99.1%; in the assay with HCT-15 colon, 99.6%; in the assay on HT29 colon, 102%. Besides, the growth with SNB-75 CNS is 97.6%; with SNB-19 CNS, 94.5%; in the assay with U251 CNS it was 100%; with PC-3 prostate, 86.5%; in the assay with SK-MEL-5 melanoma, 101%; in the assay on UACC-62 melanoma, 90.3%. In addition, the growth is 98.3% with LOX IMVI melanoma and 102% in the assay on SK-MEL-28 melanoma.
As to `Cc1ccccc1Nc1cc(O)c2c(=O)cc(-c3ccccc3)oc2c1`, the growth in the assay with DU-145 prostate was 26.8%; in the assay with K-562 leukemia, 10.2%; in the assay with MALME-3M melanoma, 47.9%; in the assay with MDA-MB-231 breast it was 50.7%; with RXF 393 renal it was 28%; in the assay on SF-268 CNS, 61.5%. Moreover, the growth in the assay on SF-295 CNS is 27.1%; in the assay with SF-539 CNS, 23.1%; with UACC-257 melanoma, 80.6%; with M14 melanoma, 24.6%; in the assay on HCT-15 colon, 17.6%; with HT29 colon, 69.9%. The growth in the assay with SNB-75 CNS was -5.66% (active); in the assay on SNB-19 CNS, 32.6%; with U251 CNS, 36.2%; in the assay on PC-3 prostate, 40.6%; in the assay with SK-MEL-5 melanoma it was 23.5%; in the assay on UACC-62 melanoma, 43.4%. Moreover, the growth in the assay with LOX IMVI melanoma is 30.9%; in the assay on SK-MEL-28 melanoma, 51.1%.
